From PubChem BioAssay AID1117291 (Broad Institute, 2014)
Entries with a potency or affinity are not part of this list. Records with an inconclusive call do not appear. Active and inactive are the calls of the source.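 The calls were made as follows: active = compound whose fitted half-maximal potency lies at or below double its highest tested dose in every test; inconclusive = tests disagree, or a flat partial loss, or a poor fit; inactive = every test inactive.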

Experiment: HepG2 cell cytotoxicity, dose response, cytotoxicity control, CellTiter-Glo luminescence, dry powder, set 20 (AID 1117291)
Details: HepG2 viability, CellTiter-Glo ATP luminescence, 72 h; series mostly up to 26 µM; activity change, negative = cytotoxicity: at the top concentration

| Compound | activity change, negative = cytotoxicity | outcome |
| --- | --- | --- |
| COc1ccc(C(=O)Nc2ccccc2N2CCCCC2)cc1S(=O)(=O)O | -17.1% (inactive) | – |
| CC(=O)N1CCN(C(=O)C2(NC(=O)Nc3ccc(C(F)(F)F)cc3)CCCC2)CC1 | -26.9% (inactive) | – |
| O=S(=O)(O)c1ccc(N2N=C(c3ccccc3)CC2c2ccccc2)cc1 (configuration not stated) | -22.6% (inactive) | – |
| COc1ccc(C(=O)O)cc1S(=O)(=O)Nc1cc(C(F)(F)F)ccc1N1CCCCC1 | – | inactive |
| Cn1cnc(S(=O)(=O)Nc2cc(C(F)(F)F)ccc2N2CCCCC2)c1 | 16.2% (inactive) | – |
| O=[N+]([O-])c1cccc(S(=O)(=O)Nc2cc(C(F)(F)F)ccc2N2CCCCC2)c1 | -7.31% (inactive) | – |
| O=S(=O)(Nc1cc(C(F)(F)F)ccc1N1CCCCC1)c1ccccc1 | -7% (inactive) | – |
| CC(=O)N1CCN(C(=O)C2(NC(=O)Nc3cccc(C(F)(F)F)c3)CCCCC2)CC1 | -9.88% (inactive) | – |
| CC(=O)N1CCN(C(=O)C2(NC(=O)Nc3ccc(F)cc3)CCCC2)CC1 | -14.2% (inactive) | – |
| COc1ccc(C(=O)Nc2cc(C(F)(F)F)ccc2N2CCOCC2)cc1S(=O)(=O)O | -8.25% (inactive) | – |
| CC(=O)N1CCN(C(=O)CNC(=O)Nc2ccc(C)cc2)CC1 | -26.5% (inactive) | – |
| CC(=O)N1CCN(C(=O)C2(NC(=O)Nc3ccccc3C(F)(F)F)CCCCC2)CC1 | -12.9% (inactive) | – |
| O=S(=O)(Nc1cc(C(F)(F)F)ccc1N1CCCCC1)c1ccc(C(F)(F)F)cc1 | -34.1% (inactive) | – |
| O=S(=O)(Nc1cc(C(F)(F)F)ccc1N1CCCCC1)c1ccc(Cl)cc1 | -23.2% (inactive) | – |
| CC(=O)N1CCN(C(=O)[C@@H]2CCN2C(=O)Nc2ccc(C)cc2)CC1 | -9.8% (inactive) | – |
| CC(=O)N1CCN(C(=O)C2(NC(=O)Nc3ccc(C(C)C)cc3)CCCC2)CC1 | -5.85% (inactive) | – |
| COc1cccc(NC(=O)NC2(C(=O)N3CCN(C(C)=O)CC3)CCCCC2)c1 | 0.762% (inactive) | – |
| CC(=O)N1CCN(C(=O)C2CCCN2C(=O)Nc2ccc(C)cc2)CC1 (configuration not stated) | -7.76% (inactive) | – |
| N#Cc1ccc(S(=O)(=O)Nc2cc(C(F)(F)F)ccc2N2CCCCC2)cc1 | -15.7% (inactive) | – |
| COc1ccc(C(=O)Nc2cc(C(F)(F)F)ccc2N2CCCCC2)cc1S(=O)(=O)O | -13.2% (inactive) | – |
| CC(=O)N1CCN(C(=O)C2(NC(=O)Nc3ccc(C(F)(F)F)cc3)CCCCC2)CC1 | 1.91% (inactive) | – |
| O=S(=O)(Nc1cc(C(F)(F)F)ccc1N1CCCCC1)c1ccc(Br)cc1 | -18% (inactive) | – |
